# Test results reported in PubChem BioAssay AID743287 (Broad Institute, 2014).
# Several values for one entry are separate records, joined by “and”; a condition that tells them apart may be missing. Identical values can stand only once. In all, about 370,000 compounds went through this assay and about 2,300 (0.62%) were called active. This is one part of a sample in which actives are shown more often than they occur.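 How the source made its calls: active means lowest replicate activation of at least 40%, so every replicate reaches that level; inactive means the rest.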 Where a structure was tested more than once in an assay, its records may differ in their call.
# Test: primary screen for activators of insulin secretion dependent on glucose, INS-1E cells, GLuc reporter luminescence (AID 743287);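 further: 0% = median of neutral control wells and 100% = median of IBMX positive control wells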
# Conditions: INS-1E GLuc reporter insulin secretion, 2-3 h, at 16.6 µM, stronger effect = higher value
row,SMILES,activation
1,O=C(O)[C@H]1[C@H](CO)[C@H]2Cn3c(cccc3=O)[C@@H]1N2C(=O)c1ccccc1,0.382% (inactive)
2,COC(=O)[C@@H]1[C@@H](CO)[C@@H]2Cn3c(ccc(C4=CCCCC4)c3=O)[C@H]1N2CC1CC1,6.37% (inactive)
3,CC(Cc1ccccc1)NC=O (stereo not given),3.77% (inactive)
4,CC(Cc1ccccc1)NCCC(c1ccccc1)c1ccccc1 (stereo not given),182% (active)
5,O=C(O)[C@H]1[C@H](CO)[C@H]2Cn3c(ccc(-c4ccccc4F)c3=O)[C@@H]1N2C(=O)c1cccnc1,19.1% (inactive)
6,CCC(C)NC1(c2ccccc2)CCCCC1 (stereo not given),12.2% (inactive)
7,COC(=O)C[C@H]1CC[C@H]2NC[C@@H](O)COC[C@@H]2O1,44% (active) and 14.5% (inactive)
8,COC(=O)C[C@@H]1CC[C@@H]2NC[C@@H](O)COC[C@H]2O1,7.25% (inactive)
9,COc1cccc(CN2CCCC(C(=O)c3ccccc3SC)C2)c1O (stereo not given),-0.167% (inactive)
10,C[C@@H]1CN([C@H](C)CO)C(=O)CCCn2cc(nn2)CO[C@@H]1CN(C)C(=O)Oc1cccc2ccccc12,-14.5% (inactive)
11,CC(=O)N1C[C@@H]2C(c3ccc(Br)cc3)[C@H](C1)N2C (stereo not given in full),27.1% (inactive) and -21.4% (inactive)
12,C/C=C/c1ccc(C2[C@@H]3CN(S(C)(=O)=O)C[C@H]2N3)cc1 (stereo not given in full),-6.54% (inactive)
13,COc1ccccc1CN1[C@@H](CO)[C@@H](c2ccccc2)C12CN(C(=O)Cc1ccccc1)C2,-6.56% (inactive)
14,COc1ccc(C(=O)C2CCCN(Cc3ccc(C)s3)C2)cc1OC (stereo not given),53.8% (active)
15,CCN(CC)C(=O)[C@@H]1C=C2c3cccc4[nH]c(Br)c(c34)C[C@H]2N(C)C1,13.7% (inactive)
16,CC(C)Nc1nc(Cl)nc(NC(C)C)n1,50.3% (active)
17,FC(F)(F)CN1CC2C(c3ccc(Br)cc3)C(C1)N2CC1CC1 (stereo not given),-3.91% (inactive)
18,CCCCCCCCCCCCn1ccc(=N)cc1,212% (active)
19,Clc1ccc([C@@H]2CC3CCC2N3)cn1 (stereo not given in full),-8.41% (inactive)
20,COc1cccc(-c2ccc3n(c2=O)C[C@H]2[C@H](CO)[C@@H](C(=O)O)[C@@H]3N2C(=O)c2cnccn2)c1,14.6% (inactive)
21,COc1ccc2c(c1)[C@@]13CCCCC1[C@@H](C2)NCC3 (stereo not given in full),8.42% (inactive)
22,COC(=O)[C@H]1[C@H](CO)[C@H]2Cn3c(ccc(C4=CCCC4)c3=O)[C@@H]1N2C(=O)CC1CC1,-1.71% (inactive)
23,FC(F)(F)CN1CC2NC(C1)C2c1ccc(Br)cc1 (stereo not given),-10.5% (inactive)
24,Cc1ccc(CN2CCCC(C(=O)c3ccc4c(c3)OCO4)C2)cc1C (stereo not given),-7.76% (inactive)
25,C=CCN1[C@@H]2CN(S(C)(=O)=O)C[C@H]1C2c1ccc(Br)cc1 (stereo not given in full),17.3% (inactive)
